Experimental data reported in PubChem BioAssay (NCATS).
Values joined by “and” are separate entries in the source; they are usually repeats but may differ in a detail not shown here. Equal values may be shown once. Results filed as inconclusive are left out. Some structures have more than one record in an assay (separate samples or runs), and their calls can disagree. Active and inactive are the calls of the source. Calls come from the whole dose curve; as a rule, active = well fitted curve in the direction sought with a large enough effect; inconclusive = small, poorly fitted or top-dose-only effect, or another doubt; inactive = no such curve, though single readings can be large; an effect the other way counts as inactive or inconclusive.

What was measured:
OV90 = experiment: Primary qHTS to identify gynecologic anti-cancer compounds using libraries of approved drugs and bioactive compounds (AID 1345084); details: Gynecologic cancer cell panel viability, ATPlite luminescence, 48 h; series mostly up to 57.5 µM; note: nearly all actives have a fitted effect of over 55% in size
Procedure, shortened: (§1)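 Cells, 1,000 per well, plated 16 h, then exposed 48 h at 37 C to compounds. Viability by ATPlite luminescence after 15 min at room temperature.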

PA-1 = experiment: as above; details: Gynecologic cancer cell panel viability, ATPlite luminescence, 48 h; series mostly up to 57.5 µM
Procedure, shortened: as §1

SKOV3 = experiment: as above; details: Gynecologic cancer cell panel viability, ATPlite luminescence, 48 h; series mostly up to 57.5 µM
Procedure, shortened: as §1

Tov-21-G = experiment: as above; details: Gynecologic cancer cell panel viability, ATPlite luminescence, 48 h; series mostly up to 57.5 µM
Procedure, shortened: as §1

Tov112D = experiment: as above; details: Gynecologic cancer cell panel viability, ATPlite luminescence, 48 h; series mostly up to 57.5 µM
Procedure, shortened: as §1

[1] = Drug repurposing screens with cells derived from glioblastoma tumor samples (AID 1345199); details: GBM patient neurospheres viability, ATP luminescence, 48 h; note: nearly all actives have a fitted effect of over 40% in size
Procedure, shortened: (§2)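 Primary testing used CD133+ neurospheres from four GBM patients, seven concentrations, 48 h exposure and ATP-based viability; confirmation added three slower-growing patient lines.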

astro = experiment: as above; details: viability, ATP luminescence, 48 h; series mostly up to 45.9 µM
Procedure, shortened: as §2

[2] = at 45.9 µM (top of the series), tumour line B
[3] = at 45.9 µM (top of the series), tumour line D
[4] = at 46 µM (top of the series), tumour line A
[5] = at 46.1 µM (top of the series), tumour line C
% is set by controls: 0 for no effect and ±100 for the full control effect; potency is the fitted concentration of half-maximal effect.

O=C1CCCC2=C1C(c1[nH]ncc1Cl)N=C(Nc1nc3ccccc3o1)N2 (configuration not stated)
inactive: Potency (OV90) | Potency (PA-1) | Potency (SKOV3) | Potency (Tov-21-G) | Potency (Tov112D)

CN(C)c1ccc(Nc2nc(N)n(C(=O)c3c(F)cccc3F)n2)cc1
inactive: Potency (OV90) | Potency (PA-1) | Potency (SKOV3) | Potency (Tov-21-G) | Potency (Tov112D)

CCC(C)n1ncn(-c2ccc(N3CCN(c4ccc(OC[C@H]5CO[C@](Cn6cncn6)(c6ccc(Cl)cc6Cl)O5)cc4)CC3)cc2)c1=O (some centres not stated)
inactive: Potency (OV90) | Potency (PA-1) | Potency (SKOV3) | Potency (Tov-21-G) | Potency (Tov112D)

C[C@@H]1CN(Cc2ccc(F)cc2)[C@@H](C)CN1C(=O)c1cc2c(C(=O)C(=O)N(C)C)cn(C)c2cc1Cl
inactive: Potency (OV90) | Potency (PA-1) | Potency (SKOV3) | Potency (Tov-21-G) | Potency (Tov112D)

CN(C(=O)c1ccc(F)cc1C(F)(F)F)C1CCN(c2nnc(-c3ccnn3C)c3ccccc23)CC1
inactive: Potency (OV90) | Potency (PA-1) | Potency (SKOV3) | Potency (Tov-21-G) | Potency (Tov112D)

CC(C[N+](C)(C)C)OC(N)=O (configuration not stated)
inactive: Potency (OV90) | Potency (PA-1) | Potency (SKOV3) | Potency (Tov-21-G) | Potency (Tov112D) | activity, negative = cell killing [1, 2] -0.814% | activity, negative = cell killing [1, 3] 5.66% | activity, negative = cell killing [1, 4] -20.4% | activity, negative = cell killing [1, 5] 5.23% | Potency (astro)

COc1cc2c(cc1OC)CN(CCc1ccc(NC(=O)c3cccc4c(=O)c5cccc(OC)c5[nH]c34)cc1)CC2
inactive: Potency (OV90) | Potency (PA-1) | Potency (SKOV3) | Potency (Tov-21-G) | Potency (Tov112D)

Cc1cc(SCc2sc(-c3ccc(C(F)(F)F)cc3)nc2C)ccc1OCC(=O)O
inactive: Potency (OV90) | Potency (PA-1) | Potency (SKOV3) | Potency (Tov-21-G) | Potency (Tov112D)

CCCc1nc2c(C)cc(-c3nc4ccccc4n3C)cc2n1Cc1ccc(-c2ccccc2C(=O)O)cc1
inactive: Potency (OV90) | Potency (PA-1) | Potency (SKOV3) | Potency (Tov-21-G) | Potency (Tov112D) | activity, negative = cell killing [1, 2] -13.6% | activity, negative = cell killing [1, 3] -10.2% | activity, negative = cell killing [1, 4] -16.9% | activity, negative = cell killing [1, 5] -10.7% | Potency (astro)

COc1cccc2cc(-c3nc(C4CCC(C(=O)O)CC4)n4ncnc(N)c34)[nH]c12 (configuration not stated)
active: Potency (OV90) 7.94 µM | Potency (PA-1) 3.16 µM | Potency (SKOV3) 11.2 µM | Potency (Tov-21-G) 3.55 µM

COc1nc(-c2ccc3c(c2)OCO3)n(-c2ccc(NC(=O)CSc3ccccc3)cc2)n1
inactive: Potency (OV90) | Potency (PA-1) | Potency (SKOV3) | Potency (Tov-21-G) | Potency (Tov112D)

O=C(O)COCCN1CCN(C(c2ccccc2)c2ccc(Cl)cc2)CC1 (configuration not stated)
inactive: Potency (OV90) | Potency (PA-1) | Potency (SKOV3) | Potency (Tov-21-G) | Potency (Tov112D) | activity, negative = cell killing ([1]; at 20 µM (top of the series), tumour line C) -26.4% | activity, negative = cell killing ([1]; at 21.2 µM (top of the series), tumour line B) -3.42% | activity, negative = cell killing ([1]; at 21.2 µM (top of the series), tumour line D) -18.8% | activity, negative = cell killing ([1]; at 21.3 µM (top of the series), tumour line A) -26.6% | Potency (astro)

Cc1cnc(NC(=O)C2=C(O)c3ccccc3S(=O)(=O)N2C)s1
inactive: Potency (OV90) | Potency (PA-1) | Potency (SKOV3) | Potency (Tov-21-G) | Potency (Tov112D) | activity, negative = cell killing [1, 2] -11.1% and -5.23% | activity, negative = cell killing [1, 3] 7.55% and -2.79% | activity, negative = cell killing [1, 4] -27.8% | activity, negative = cell killing [1, 5] 4.05% and -0.835% | Potency (astro)

CCc1ccc(CCOc2ccc(CC3SC(=O)NC3=O)cc2)nc1 (configuration not stated)
inactive: Potency (OV90) | Potency (PA-1) | Potency (SKOV3) | Potency (Tov-21-G) | Potency (Tov112D) | activity, negative = cell killing [1, 2] -10.3% | activity, negative = cell killing [1, 3] -17.6%

OCCn1cc(-c2cnc3nnn(Cc4ccc5ncccc5c4)c3n2)cn1
inactive: Potency (OV90) | Potency (PA-1) | Potency (SKOV3) | Potency (Tov-21-G) | Potency (Tov112D)

O=C(Nc1ccc(F)c(C(F)(F)F)c1)Nc1nnc(-c2ccncc2)s1
inactive: Potency (OV90) | Potency (PA-1) | Potency (SKOV3) | Potency (Tov-21-G) | Potency (Tov112D)

Cc1n[nH]c(C)c1Cc1sc2c(c1C(=O)N1C[C@H](O)CO1)c(=O)n(C)c(=O)n2CC(C)C
inactive: Potency (OV90) | Potency (PA-1) | Potency (SKOV3) | Potency (Tov-21-G) | Potency (Tov112D)

Clc1ccc(Nc2nnc(Cc3ccncc3)c3ccccc23)cc1
active: Potency ([1]; tumour line A) 12.6 µM and 7.08 µM
inactive: Potency (OV90) | Potency (PA-1) | Potency (SKOV3) | Potency (Tov-21-G) | Potency (Tov112D) | activity, negative = cell killing [1, 2] -12.8% and 0.35% | activity, negative = cell killing [1, 5] -11.6% and 1.14%

COc1cc(Oc2ccnc3cc(OC)c(OC)cc23)ccc1NC(=O)NC(C)c1nccs1 (configuration not stated)
inactive: Potency (OV90) | Potency (PA-1) | Potency (SKOV3) | Potency (Tov-21-G) | Potency (Tov112D)

NCCCC(N)(C(=O)O)C(F)F (configuration not stated)
inactive: Potency (OV90) | Potency (PA-1) | Potency (SKOV3) | Potency (Tov-21-G) | Potency (Tov112D) | activity, negative = cell killing [1, 2] -9.02% | activity, negative = cell killing [1, 3] 7.69% | activity, negative = cell killing [1, 4] -29.6% | activity, negative = cell killing [1, 5] -4.46% | Potency (astro)

CNC(=O)c1ccc(C)c(-n2c(C)cc(OCc3ccc(F)cc3F)c(Br)c2=O)c1
inactive: Potency (OV90) | Potency (PA-1) | Potency (SKOV3) | Potency (Tov-21-G) | Potency (Tov112D)

COc1cc(F)c(F)c(Nc2ccc(I)cc2F)c1NS(=O)(=O)C1(C[C@H](O)CO)CC1
inactive: Potency (PA-1) | Potency (SKOV3)
active: Potency (OV90) 2.51 µM

CNCc1ccc(-c2[nH]c3cc(F)cc4c3c2CCNC4=O)cc1
inactive: Potency (OV90) | Potency (PA-1) | Potency (SKOV3) | Potency (Tov-21-G) | Potency (Tov112D)

COc1cc2nccc(Oc3ccc(NC(=O)NC4CC4)c(Cl)c3)c2cc1C(N)=O
inactive: Potency (OV90) | Potency (PA-1) | Potency (SKOV3) | Potency (Tov-21-G) | Potency (Tov112D)

CC(C)NCC(O)COc1ccc(COCCOC(C)C)cc1 (configuration not stated)
inactive: Potency (OV90) | Potency (PA-1) | Potency (SKOV3) | Potency (Tov-21-G) | Potency (Tov112D) | activity, negative = cell killing [1, 2] -9.69% and -16.2% | activity, negative = cell killing [1, 3] 1.75% and -24.1% | activity, negative = cell killing [1, 5] -2.09% and 0.649% | Potency (astro)
active: Potency ([1]; tumour line A) 11.2 µM
